Source: PubChem BioAssay (EPA / NIEHS)
Records with an inconclusive call do not appear. Calls of active or inactive are those of the source. The calls were made as follows, unless noted: active = hit-call score of the fitted dose curve at least 0.9, where 1 is the maximum; inconclusive = response in the unintended direction; inactive = score below 0.9.

Experiments:
[1] = Tanguay_ZF_120hpf_OTIC_legacy: (Legacy) Oregon State University Tanguay Lab 120 Hour Post-fertilization zebrafish Assay for Otic Vesicle Malformation (AID 2283639)
In short: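 Wild-type zebrafish larvae, whole-embryo exposure from early stage to 120 hpf at 28C. Binary brightfield scoring of otic vesicle morphology, fitted in the positive direction against the DMSO baseline.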

[2] = Tanguay_ZF_120hpf_BRAI_legacy: (Legacy) Oregon State University Tanguay Lab 120 Hour Post-fertilization zebrafish Assay for Brain Malformation (AID 2283641)
In short: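 Wild-type 5D larvae, static waterborne exposure to 120 hpf, 28C, 0.64% v/v DMSO. Brightfield scoring of brain defects, binary; dead embryos excluded. Positive ctrl 5uM trimethyltin chloride.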

[3] = Tanguay_ZF_120hpf_PIG_legacy: (Legacy) Oregon State University Tanguay Lab 120 Hour Post-fertilization zebrafish Assay for Pigmentation Malformation (AID 2283650)
In short: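 Pigment malformation recorded as a binary call at 120 hpf in zebrafish (Tropical 5D) exposed singly from 6 hpf after pronase dechorionation. Static, sealed, 28C exposure, 0.64% DMSO; mortality excludes scoring; positive-direction fit against DMSO.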

[4] = Tanguay_ZF_120hpf_CIRC_legacy: (Legacy) Oregon State University Tanguay Lab 120 Hour Post-fertilization zebrafish Assay for Circulatory Malformation (AID 2283651)
In short: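 Binary circulatory-malformation call at 120 hpf via brightfield imaging, relative to DMSO controls. Embryos (5D strain, chorion removed) received static, light-shielded exposure at 28C.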

[5] = Tanguay_ZF_120hpf_SWIM_legacy: (Legacy) Oregon State University Tanguay Lab 120 Hour Post-fertilization zebrafish Assay for Swim Bladder Malformation (AID 2283654);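 also: swim bladder malformation in each larva scored yes or no under brightfield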
In short: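 Scoring is binary for swim bladder defects at 120 hpf, by brightfield inspection of zebrafish larvae. Embryos were exposed singly from 6 hpf after pronase dechorionation, at 28C with 0.64% DMSO; mortality excluded scoring.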

[6] = Tanguay_ZF_120hpf_SOMI_legacy: (Legacy) Oregon State University Tanguay Lab 120 Hour Post-fertilization zebrafish Assay for Somite Malformation (AID 2283647)
In short: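 Read-out: presence or absence of somite malformation in 120 hpf larvae, gain-of-signal relative to DMSO baseline. Embryos lacked chorion (pronase, 4 hpf) and were exposed statically from 6 hpf at 28C; dead larvae not scored.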

[7] = Tanguay_ZF_120hpf_CFIN_legacy: (Legacy) Oregon State University Tanguay Lab 120 Hour Post-fertilization zebrafish Assay for Caudal Fin Malformation (AID 2283649)
In short: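 Binary presence or absence of caudal fin malformation at 120 hpf, read by brightfield microscopy, with DMSO as baseline. Larvae came from 5D wild-type embryos exposed statically from 6 hpf at 28C after pronase dechorionation.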

[8] = Tanguay_ZF_120hpf_PFIN_legacy: (Legacy) Oregon State University Tanguay Lab 120 Hour Post-fertilization zebrafish Assay for Pectoral Fin Malformation (AID 2283648);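 also: each larva judged yes or no for fin defect by brightfield with dead larvae skipped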
In short: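 Pectoral fin malformation was recorded as a binary endpoint at 120 hpf in wild-type Tropical 5D larvae, which had been dechorionated and exposed statically from 6 hpf at 28C in 0.64% DMSO. Dead embryos were excluded.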

[9] = read-out: kallikrein-3 (KLK3), KLK3 (gene 354); assay: LTEA_HepaRG_KLK3: Life Technologies and Expression Analysis (LTEA) Assay for kallikrein-3 (KLK3) using HepaRG (AID 2283652; active = hit-call score of the fitted dose curve at least 0.9, where 1 is the maximum; inactive = score below 0.9); settings: mRNA level, 48 h; actives raise or lower the signal
Description: LTEA_HepaRG is a cell based, multiplexed-readout assay that uses HepaRG, a human liver cell line, with measurements taken at 48 hours after chemical dosing on a 96-well plate.LTEA_HepaRG_KLK3 is one of 102 assay component(s) measured in the LTEA HepaRG cell culture assay. It is a marker of Cellular remodeling.Data from the assay component LTEA_HepaRG_KLK3 was analyzed into 1 endpoint. This assay endpoint, LTEA_HepaRG_KLK3, was analyzed with bidirectional fitting relative to DMSO as the negative control and baseline of activity. Using a type of inducible reporter, measures of mRNA induction for gain or loss-of-signal activity can be used to understand regulation of transcription factor activity. To generalize the intended target to other relatable targets, this assay endpoint is annotated to the protease intended target family, where the subfamily is Cellular remodeling.
A total of 1060 chemcials from the ToxCast library were tested in eight-point concentration-response experiments. Cell culture and cytotoxicity assays were conducted at Thermo Fisher Scientific's Custom Services facility (Madison, WI). […] Fluidigm's 96.96 Dynamic ArrayTM (Fluidigm, Amsterdam, the Netherlands) technology was used for gene expression analyses by quantitative reverse transcription polymerase chain reaction (qRT-PCR, performed by Quintiles/Expression Analysis, Durham, NC)89. […]

[10] = read-out: solute carrier (SLC22A6), SLC22A6 (gene 9356); assay: LTEA_HepaRG_SLC22A6: Life Technologies and Expression Analysis (LTEA) Assay for solute carrier (SLC22A6) using HepaRG (AID 2283653; active = hit-call score of the fitted dose curve at least 0.9, where 1 is the maximum; inactive = score below 0.9); settings: mRNA level, 48 h; actives raise or lower the signal
In short: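 Read-out is SLC22A6 transcript level by qRT-PCR, normalised to three housekeeping genes and fitted for gain or loss relative to 0.5% DMSO vehicle. Human HepaRG cells received chemicals at up to 100 uM for 48 h.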

N=C(N)c1ccc(OCCCCCOc2ccc(C(=N)N)cc2)cc1
outcome [1]: inactive
outcome [2]: inactive
outcome [3]: inactive
outcome [4]: inactive
outcome [5]: inactive

CN(C)CCOC(c1ccccc1)c1ccccc1
outcome [1]: inactive
outcome [6]: inactive
AC50 [7]: 14.1 µM (active)
outcome [3]: inactive
outcome [5]: inactive

CCCCC(CC)C(=O)O (stereo not given)
outcome [1]: inactive
outcome [2]: inactive
outcome [8]: inactive
outcome [3]: inactive

Cc1[nH]nc2c1N=C(c1ccccc1Cl)c1cc([N+](=O)[O-])ccc1N2
outcome [1]: inactive
outcome [2]: inactive
outcome [6]: inactive
outcome [8]: inactive
outcome [7]: inactive
outcome [3]: inactive
outcome [4]: inactive
outcome [5]: inactive

O=C(c1ccccc1)c1ccccc1
outcome [1]: inactive
outcome [6]: inactive
outcome [8]: inactive
outcome [7]: inactive
outcome [3]: inactive
outcome [4]: inactive
outcome [5]: inactive

CCCCC=O
AC50 [2]: 54.8 µM (active)
outcome [6]: inactive
outcome [8]: inactive
outcome [4]: inactive
outcome [9]: inactive
outcome [10]: inactive
outcome [5]: inactive

OCC(CO)(CBr)CBr
outcome [1]: inactive
outcome [2]: inactive
outcome [6]: inactive
outcome [8]: inactive
outcome [7]: inactive
outcome [3]: inactive
outcome [4]: inactive
outcome [5]: inactive

CCCCCCCCCCCCCCC
outcome [1]: inactive
outcome [2]: inactive
outcome [6]: inactive
outcome [8]: inactive
outcome [7]: inactive
outcome [4]: inactive
outcome [5]: inactive

CCC(C)c1ccccc1O (stereo not given)
outcome [1]: inactive
outcome [2]: inactive
outcome [6]: inactive
outcome [8]: inactive
outcome [7]: inactive
outcome [3]: inactive
outcome [5]: inactive

CN(Cc1cnc2nc(N)nc(N)c2n1)c1ccc(C(=O)N[C@@H](CCC(=O)O)C(=O)O)cc1
outcome [2]: inactive
outcome [6]: inactive
outcome [8]: inactive
outcome [7]: inactive
outcome [3]: inactive
outcome [4]: inactive
outcome [5]: inactive

CS(=O)(=O)c1ccc([C@@H](CC2CCCC2)C(=O)Nc2cnccn2)cc1Cl
outcome [1]: inactive
outcome [8]: inactive
outcome [7]: inactive
outcome [3]: inactive
outcome [4]: inactive

CCCCc1oc2ccccc2c1C(=O)c1cc(I)c(OCCN(CC)CC)c(I)c1
outcome [6]: inactive
outcome [8]: inactive
outcome [7]: inactive
outcome [3]: inactive

CCCCCCCCCCCCOS(=O)(=O)O
outcome [1]: inactive
outcome [2]: inactive
outcome [6]: inactive
outcome [8]: inactive
outcome [7]: inactive
outcome [3]: inactive
outcome [4]: inactive
outcome [5]: inactive

O=C1NS(=O)(=O)c2ccccc21
outcome [1]: inactive
outcome [6]: inactive
outcome [8]: inactive
outcome [7]: inactive
outcome [3]: inactive
outcome [4]: inactive
outcome [5]: inactive

CC(=O)Nc1ccc(O)cc1
outcome [1]: inactive
outcome [2]: inactive
outcome [6]: inactive
outcome [8]: inactive
outcome [7]: inactive
outcome [3]: inactive
outcome [4]: inactive
outcome [5]: inactive

O=C(CCCN1CCC(O)(c2ccc(Cl)cc2)CC1)c1ccc(F)cc1
outcome [1]: inactive
AC50 [2]: 4.16 µM (active)
outcome [6]: inactive
AC50 [8]: 5.92 µM (active)
outcome [7]: inactive
outcome [3]: inactive
outcome [4]: inactive
outcome [5]: inactive
